Experimental data as given in PubChem BioAssay (Tox21).
Results filed as inconclusive are left out. A call without a number means that no potency is given here. The source holds several records for some structures; these can differ, active in one and inactive in another. Active and inactive are the calls of the source. Unless noted, calls come from the whole dose curve; as a rule, active = well fitted curve in the direction sought with a large enough effect in the repeat runs; inconclusive = weak or mixed curves; inactive = no such curve, though single readings can be large; an effect the other way counts as inactive or inconclusive.

Tests used:
[1] = A CellTox Green Cytotoxicity Assay to monitor cytotoxicity in HepG2 cells - 0 hour (AID 1224882); note: nearly all actives have a fitted effect of over 35% in size
How it was run: (§1)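 Nonlytic assay: viable cells exclude the dye, so fluorescence scales with cell death. HepG2 at 600 cells/well, compounds added after 5 h, signal read across 40 h.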

[2] = A CellTox Green Cytotoxicity Assay to monitor cytotoxicity in HepG2 cells - 32 hour (AID 1224883); note: nearly all actives have a fitted effect of over 50% in size
How it was run: as §1

[3] = A CellTox Green Cytotoxicity Assay to monitor cytotoxicity in HEK293 cells - 8 hour (AID 1224884); note: nearly all actives have a fitted effect of over 35% in size
How it was run: (§2)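 Seeding of HEK293 cells together with cytotoxicity dye preceded a 5 h incubation at 37 C/5% CO2. Test compounds in DMSO were then added and fluorescence monitored across 40 h.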

[4] = qHTS RealTime-Glo MT Cell Viability Assay in HepG2 cells - 16 hour (AID 1224885); note: nearly all actives have a fitted effect of over 50% in size
How it was run: (§3)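 Real-time, nonlytic viability: 600 HepG2 cells/well mixed with NanoLuc enzyme plus prosubstrate; 5 h settle, compound (DMSO) added by pintool; luminescence monitored over 40 h at 37 C.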

[5] = qHTS RealTime-Glo MT Cell Viability Assay in HEK293 cells - 24 hour (AID 1224886); note: nearly all actives have a fitted effect of over 50% in size; note: potency is the fitted concentration of half-maximal effect
How it was run: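 Cells + reagent dispensed (600 cells/well, HEK293) → 5 h at 37 C/5% CO2 → 23 nL compound in DMSO pinned → 40 h at 37 C → luminescence read at 0, 8, 16, 24, 32, 40 h.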

[6] = qHTS RealTime-Glo MT Cell Viability Assay in HEK293 cells - 8 hour (AID 1224887); note: nearly all actives have a fitted effect of over 50% in size; note: potency is the fitted concentration of half-maximal effect
How it was run: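 Tox21 screen in HEK293 using RealTime-Glo MT chemistry, with cells and reagent co-dispensed. Luminescence proportional to viable cell number was captured at intervals during 40 h compound exposure at 37 C.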

[7] = A CellTox Green Cytotoxicity Assay to monitor cytotoxicity in HEK293 cells - 16 hour (AID 1224888); note: nearly all actives have a fitted effect of over 35% in size
How it was run: as §2

[8] = qHTS RealTime-Glo MT Cell Viability Assay in HepG2 cells - 0 hour (AID 1224889); note: nearly all actives have a fitted effect of over 50% in size
How it was run: as §3

[9] = A CellTox Green Cytotoxicity Assay to monitor cytotoxicity in HepG2 cells - 8 hour (AID 1224890); note: nearly all actives have a fitted effect of over 45% in size
How it was run: as §1

[10] = qHTS assay to identify small molecule antagonists of the estrogen receptor alpha (ER-alpha) signaling pathway using the BG1 cell line in the presence of 0.1 nM 17-beta-estradiol - cell viability counter screen (AID 1259241); note: nearly all actives have a fitted effect of over 40% in size; note: potency is the fitted concentration of half-maximal effect
How it was run: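 Cytotoxicity counter-screen: live-cell protease activity measured by fluorescence (30 min reagent step) in the same wells. Cells were VM7Luc4E2 with endogenous ER-alpha and ERE-driven luciferase, treated 22 hr at 37C alongside 0.1 nM 17beta-estradiol final.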

[11] = biological target: Estrogen receptor (Homo sapiens) (UniProt P03372); test: qHTS assay to identify small molecule antagonists of the estrogen receptor alpha (ER-alpha) signaling pathway using the BG1 cell line in the presence of 0.1 nM 17-beta-estradiol (AID 1259244); note: nearly all actives have a fitted effect of over 50% in size
How it was run: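 VM7Luc4E2; 4xERE-luciferase; 0.1 nM E2 final; 22 h co-incubation, 37C; ONE-Glo luminescence after 30 min at room temperature.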

[12] = qHTS assay to identify small molecule HDAC inhibitors (AID 1259364); note: potency is the fitted concentration of half-maximal effect;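 note: wild-type HCT-116 cells with endogenous class I/II HDAC activity; nearly all actives have a fitted effect of over 45% in size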
How it was run: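 Relative class I and II HDAC activity is taken from the luminogenic signal in HCT-116 cells, with compound exposure 2 hr and reagent development 30 min at room temperature.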

[13] = qHTS assay to identify small molecule HDAC inhibitors - cell viability counter screen (AID 1259365)
How it was run: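 CellTiter-Glo luminescence (30 min, room temperature) reported viability after a 2 h compound exposure at 37 C. Cells: wild-type HCT-116, 1,500 per well, seeded the night before.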

[14] = qHTS assay to identify small molecule agonists of the sonic hedgehog signaling (Shh) pathway - cell viability counter screen (AID 1259366); note: nearly all actives have a fitted effect of over 50% in size; note: potency is the fitted concentration of half-maximal effect
How it was run: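 Cytotoxicity counter screen: CellTiter-Fluor reagent added after 23 h compound exposure, then 1 h at 37C and fluorescence read. Cells were 3T3 Gli1-Luc, seeded 2,000 per well and dosed 4 h post-plating.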

[15] = qHTS assay to identify small molecule antagonists of the sonic hedgehog signaling (Shh) pathway - cell viability counter screen (AID 1259367); note: nearly all actives have a fitted effect of over 55% in size; note: potency is the fitted concentration of half-maximal effect
How it was run: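 NIH/3T3-derived Gli1-Luc reporter cells, 2,000/well, plated 4 hr before compound addition, then stimulated with conditioned medium for 24 hr at 37C. Viability measured in the same wells by CellTiter-Fluor fluorescence, reagent added at 23 hr for 1 hr.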

[16] = qHTS assay to identify small molecule agonists of the sonic hedgehog signaling (Shh) pathway (AID 1259368; calls by dose curve;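 note: NIH/3T3-derived 3T3Gli1-Luc cells carrying a stable Gli1-driven firefly luciferase reporter; series mostly up to about 92 µM; nearly all actives have a fitted effect of over 15% in size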)
How it was run: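 Mouse fibroblast (NIH/3T3) reporter cells with stably integrated Gli1-Luc were treated 24 hr with compound; firefly luciferase luminescence served as the read-out.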

[17] = qHTS assay to identify small molecule antagonists of the sonic hedgehog signaling (Shh) pathway (AID 1259369; calls by dose curve; note: nearly all actives have a fitted effect of over 45% in size)
How it was run: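 Conditioned medium drives Shh signalling in 3T3Gli1-Luc cells; compounds in DMSO co-applied, 24hr at 37 C, then luciferase luminescence.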

[18] = qHTS assay to identify small molecule antagonists of the androgen receptor (AR) signaling pathway using the MDA cell line in the presence of 0.5 nM R1881 - cell viability counter screen (AID 1259242); note: nearly all actives have a fitted effect of over 45% in size
How it was run: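 R1881 at 0.5 nM final stimulated MDA-kb2 cells during 16 hr compound treatment at 37C. Cytotoxicity read: CellTiter-Fluor fluorescence after 30 min.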

[19] = biological target: Androgen receptor (Homo sapiens) (UniProt P10275); test: qHTS assay to identify small molecule antagonists of the androgen receptor (AR) signaling pathway using the MDA cell line in the presence of 0.5 nM R1881 (AID 1259243); note: nearly all actives have a fitted effect of over 50% in size; note: potency is the fitted concentration of half-maximal effect
How it was run: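 We exposed MDA-kb2 cells to compounds under 0.5 nM R1881 stimulation for 16 hr at 37C and quantified MMTV-driven luciferase by luminescence.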

[20] = qHTS assay to identify small molecule phospholipidosis (PLD) inducers (AID 1259344; active = well fitted curve in the direction sought with a large enough effect; an effect the other way counts as inactive or inconclusive)
How it was run: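 HepG2 cells, 900/well, treated with compound plus LipidTOX Red for 24 h at 37 C; amiodarone positive and DMSO negative controls. Fixed with paraformaldehyde/Hoechst, then high-content imaging scored LipidTOX pit count and integrated intensity per well and per cell.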

Estrogen receptor (Homo sapiens), sequence (P03372 whole entry, looked up): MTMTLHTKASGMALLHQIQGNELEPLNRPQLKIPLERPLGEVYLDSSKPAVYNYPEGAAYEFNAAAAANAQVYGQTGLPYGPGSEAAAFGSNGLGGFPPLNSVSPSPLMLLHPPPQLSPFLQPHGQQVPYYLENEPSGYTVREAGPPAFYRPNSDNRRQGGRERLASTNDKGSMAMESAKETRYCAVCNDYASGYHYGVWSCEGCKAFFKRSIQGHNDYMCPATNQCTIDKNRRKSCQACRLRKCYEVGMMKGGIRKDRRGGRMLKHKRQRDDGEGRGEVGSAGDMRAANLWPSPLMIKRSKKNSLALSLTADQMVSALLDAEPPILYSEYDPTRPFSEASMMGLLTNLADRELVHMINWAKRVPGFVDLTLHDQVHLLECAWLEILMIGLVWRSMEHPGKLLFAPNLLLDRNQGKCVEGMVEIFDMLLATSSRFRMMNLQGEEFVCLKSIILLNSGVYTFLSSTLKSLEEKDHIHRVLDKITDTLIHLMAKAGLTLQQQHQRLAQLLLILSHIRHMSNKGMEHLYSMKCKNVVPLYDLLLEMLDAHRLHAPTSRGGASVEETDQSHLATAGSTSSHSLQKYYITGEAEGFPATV
Androgen receptor (Homo sapiens), sequence (P10275 whole entry, looked up): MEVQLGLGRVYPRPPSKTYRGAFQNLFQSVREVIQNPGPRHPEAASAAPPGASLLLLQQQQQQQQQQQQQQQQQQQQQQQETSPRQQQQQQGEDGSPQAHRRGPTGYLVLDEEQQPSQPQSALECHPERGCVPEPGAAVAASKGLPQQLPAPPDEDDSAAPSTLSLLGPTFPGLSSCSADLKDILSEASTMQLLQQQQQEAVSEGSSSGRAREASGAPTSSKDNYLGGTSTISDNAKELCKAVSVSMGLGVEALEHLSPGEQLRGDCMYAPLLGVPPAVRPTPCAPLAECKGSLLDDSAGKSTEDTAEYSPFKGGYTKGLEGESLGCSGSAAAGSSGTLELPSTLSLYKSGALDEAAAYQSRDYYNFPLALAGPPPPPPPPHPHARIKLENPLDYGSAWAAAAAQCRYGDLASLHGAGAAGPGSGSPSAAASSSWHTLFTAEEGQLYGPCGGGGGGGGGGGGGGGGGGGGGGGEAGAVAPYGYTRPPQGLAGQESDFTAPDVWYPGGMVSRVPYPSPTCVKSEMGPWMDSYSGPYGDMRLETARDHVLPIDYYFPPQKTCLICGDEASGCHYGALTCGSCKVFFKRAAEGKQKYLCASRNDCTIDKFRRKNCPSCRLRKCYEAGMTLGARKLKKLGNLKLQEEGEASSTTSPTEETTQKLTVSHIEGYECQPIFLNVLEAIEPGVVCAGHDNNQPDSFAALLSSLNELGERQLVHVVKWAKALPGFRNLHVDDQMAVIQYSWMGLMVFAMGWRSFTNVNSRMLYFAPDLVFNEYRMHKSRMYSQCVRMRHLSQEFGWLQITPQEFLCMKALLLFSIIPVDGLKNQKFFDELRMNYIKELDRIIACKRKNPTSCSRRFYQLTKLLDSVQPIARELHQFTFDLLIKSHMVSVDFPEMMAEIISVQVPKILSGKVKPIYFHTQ

Structure (SMILES) | Potency [1] | Potency [2] | Potency [3] | Potency [4] | Potency [5] | Potency [6] | Potency [7] | Potency [8] | Potency [9] | Potency [10] | Potency [11] | Potency [12] | Potency [13] | Potency [14] | Potency [15] | Potency [16] | Potency [17] | Potency [18] | Potency [19] | Potency [20]
CCCCCCCCCCCCCCCC(=O)OCC | inactive | inactive | inactive | inactive | inactive | inactive | inactive | inactive | inactive | inactive | inactive | inactive | inactive | inactive | inactive | inactive | inactive | – | – | –
CCOC(=O)Oc1ccc(CCNC(=O)[C@H](CCSC)NC(C)=O)cc1OC(=O)OCC | inactive | inactive | inactive | inactive | inactive | inactive | inactive | inactive | inactive | – | inactive | inactive | – | inactive | inactive | – | inactive | inactive | inactive | –
O=C1CC[C@@H](C(=O)O)N1 | inactive | inactive | inactive | inactive | inactive | inactive | inactive | inactive | inactive | inactive | – | inactive | inactive | inactive | inactive | inactive | inactive | – | inactive | inactive
CSSc1ccoc1C | inactive | inactive | inactive | inactive | inactive | inactive | inactive | inactive | inactive | inactive | – | inactive | inactive | inactive | inactive | inactive | inactive | inactive | – | –
Cc1cccc(C)c1NC(=O)c1cc(S(N)(=O)=O)c(Cl)cc1O | inactive | inactive | inactive | inactive | inactive | inactive | inactive | inactive | inactive | inactive | – | inactive | inactive | inactive | inactive | inactive | inactive | inactive | – | inactive
CCN(CC)CC(=O)Nc1c(C)cccc1C(=O)OC | inactive | inactive | inactive | inactive | inactive | inactive | inactive | inactive | inactive | inactive | inactive | inactive | inactive | inactive | inactive | inactive | inactive | – | – | –
CCN(CC)c1ccc(C(=C2C=CC(=[N+](CC)CC)C=C2)c2ccc(S(=O)(=O)O)cc2S(=O)(=O)[O-])cc1 | inactive | inactive | inactive | inactive | inactive | inactive | inactive | inactive | inactive | 12.2 µM (active) | – | 3.86 µM (active) | – | 24.3 µM (active) | 17.2 µM (active) | – | – | – | 9.69 µM (active) | –
C=CC(=O)O | inactive | inactive | inactive | inactive | inactive | inactive | inactive | inactive | inactive | – | inactive | inactive | inactive | inactive | inactive | inactive | inactive | inactive | – | inactive
CC(=O)N[C@@H](Cc1ccc(O)cc1)C(=O)O | inactive | inactive | inactive | inactive | inactive | inactive | inactive | inactive | inactive | inactive | – | inactive | inactive | inactive | inactive | – | inactive | inactive | – | inactive
COc1ccc2nc(S(=O)Cc3ncc(C)c(OC)c3C)[nH]c2c1 (stereo not given) | inactive | inactive | inactive | inactive | 21.6 µM (active) and inactive | 24.3 µM (active) and inactive | inactive | inactive | inactive | – | inactive | inactive | inactive | inactive | inactive | inactive | – | inactive | – | inactive
CC(C)(C)NCC(O)COc1cccc2c1C[C@H](O)[C@H](O)C2 (stereo not given in full) | inactive | inactive | inactive | inactive | inactive | inactive | inactive | inactive | inactive | – | inactive | inactive | inactive | inactive | inactive | inactive | inactive | inactive | – | inactive
CC(C)(C)CCCCCCOC(=O)c1ccccc1C(=O)OCCCCCCC(C)(C)C | inactive | inactive | inactive | inactive | inactive | inactive | inactive | inactive | inactive | inactive | inactive | inactive | inactive | inactive | inactive | inactive | inactive | – | – | –
COc1ccc(N)c([N+](=O)[O-])c1 | inactive | inactive | inactive | inactive | inactive | inactive | inactive | inactive | inactive | inactive | – | – | – | inactive | – | inactive | inactive | inactive | – | –
Cc1ccccc1S(N)(=O)=O | inactive | inactive | inactive | inactive | inactive | inactive | inactive | inactive | inactive | inactive | – | inactive | inactive | inactive | inactive | inactive | inactive | inactive | – | –
CCCCCc1ccco1 | inactive | inactive | inactive | inactive | inactive | inactive | inactive | inactive | inactive | inactive | – | inactive | inactive | inactive | inactive | inactive | – | inactive | – | –
OCC(CO)n1cnc(-c2ccc(F)cc2)c1-c1ccnc(Oc2ccccc2)n1 | inactive | inactive | inactive | inactive | inactive | inactive | inactive | inactive | inactive | – | inactive | inactive | inactive | inactive | – | – | – | inactive | – | –
